From PubChem BioAssay (NCI)
“And” between values parts separate entries of the source, which are not always exact repeats. Equal values may be shown once. The panel holds about 83,000 compounds, 20% with a hit somewhere; the sample as a whole holds those more often.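 Interpretation: 100, growth as untreated; towards 0, rising growth inhibition; 0, no net growth; 0 to -100, cell death. Compounds scoring below 10 were considered active.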 The source made the active and inactive calls.

Tested on: MDA-MB-468 breast
Assay: NCI-60 one-dose screen, 48 h (100 = growth as untreated, 0 = no growth, -100 = all killed)
Conditions: 10 µM unless noted

Question: Which growth does the source give for `Cc1cc(=O)n2nnc3cc(Cl)c(Cl)cc3n12` here?
Answer: 67% (inactive)

Question: For `COc1ccc(N2CCN(CC(=O)N3CCN(c4nnc(-c5ccc(Cl)cc5)c(-c5ccc(Cl)cc5)n4)CC3)CC2)cc1`, which growth is on record?
Answer: 78.6% (inactive)

Question: `CCCN1C(=O)/C(=c2\sc3n(c2=O)NC2C(N=3)N(CC)C(=O)N2CC)c2ccccc21` (stereo unspecified) was tested. Which growth did it give?
Answer: 14.6% (inactive)

Question: For `COc1ccc(/C=C(\C#N)n2nnc3ccccc32)cc1`, which growth is on record?
Answer: 4.67% (active)

Question: Which growth does the source give for `CC(C)CC(=O)Nc1n[nH]c2c1CN(C(=O)C1CCN(C)CC1)C2(C)C` here?
Answer: -44.3% (active)

Question: With `COc1ccc(C(O)c2cc3c(N)c(C(=O)Nc4ccc(Br)cc4)sc3nc2C)cc1` (stereo unspecified) as the compound, how does the growth read?
Answer: -0.733% (active)

Question: Which growth does the source give for `Oc1c(I)cc(-c2nc3ccccc3s2)cc1CN(Cc1ccccn1)Cc1ccccn1` here?
Answer: -11.4% (active)

Question: `C[C@H]1[C@H](C)CC[C@]2(C(=O)O)CC[C@]3(C)C(=CC[C@@H]4[C@@]5(C)C/C(=C/c6ccco6)C(=O)C(C)(C)[C@@H]5CC[C@]43C)[C@H]12` was tested. Which growth did it give?
Answer: -38% [100 µM] (active)

Question: For `COc1cc(C=C2C(=O)NC(=S)NC2=O)cc(CN2CCCC2)c1O`, which growth is on record?
Answer: 110% (inactive)

Question: `C#CCOc1ccc(/C=N/Nc2nc(-c3cc4cc(Br)cc(Br)c4oc3=O)cs2)cc1` was tested. Which growth did it give?
Answer: 106% (inactive)

Question: With `Cc1ccccc1-n1nnc(C(=O)Nc2nc(-c3ccccc3)c(-c3ccccc3)s2)c1C` as the compound, how does the growth read?
Answer: 61.9% [50 µM] (inactive)

Question: `C/C(=N\NC(=O)Cn1c(-c2ccc(S(C)(=O)=O)cc2)nc2cc(Cl)ccc21)c1ccc(Cl)cc1` was tested. Which growth did it give?
Answer: 68.7% (inactive)

Question: `COc1ccc(Oc2nc(Nc3ccc(N4CCOCC4)cc3)ncc2NC(=O)Nc2cc(OC)cc(OC)c2)cc1` was tested. Which growth did it give?
Answer: 25.3% (inactive)

Question: For `O=C(N/N=C/c1cccs1)c1[nH]c2ccc(Br)cc2c1-c1ccccc1`, which growth is on record?
Answer: -8.42% (active)

Question: For `COc1ccc(-c2nc(-c3ccccc3OCc3ccccc3OC)nc(C)c2C(C)=O)cc1`, which growth is on record?
Answer: 72% (inactive)

Question: `O=C(CCl)NC1c2ccccc2Oc2ccccc21` was tested. Which growth did it give?
Answer: 71.5% (inactive)

Question: With `CN(C)CCC(=O)c1ccc(Cl)cc1` as the compound, how does the growth read?
Answer: 97.3% (inactive) and 97.2% (inactive)

Question: Which growth does the source give for `C#CCn1c(-c2cc(OC)c(OC)cc2Br)nc(-c2ccccc2)c1-c1ccccc1` here?
Answer: 5.05% (active)

Question: `O=C1Nc2ccccc2/C1=C/C(=O)c1ccc(N2CCOCC2)cc1` was tested. Which growth did it give?
Answer: 85% (inactive)

Question: `O=C(Nc1ccccc1F)Nc1ccccc1Cl` was tested. Which growth did it give?
Answer: 76% (inactive)

Question: Which growth does the source give for `CCN(CC)CCOc1ccc(-c2nc3cc(Cl)ccc3s2)cc1` here?
Answer: -17% (active)

Question: For `COC(=O)C1(C)Cc2cc(OC(C)=O)c(OC(C)=O)cc2N1` (stereo unspecified), which growth is on record?
Answer: -3.93% (active)

Question: Which growth does the source give for `COc1ccc(C2NCCc3c2[nH]c2ccccc32)cc1CN1CCN(c2ccc(F)cc2)CC1` (stereo unspecified) here?
Answer: 49% (inactive)

Question: How did the growth turn out when `C/C(=C\c1ccccc1)C(O)C(=O)c1nc2ccc([N+](=O)[O-])cc2[nH]c1=O` (stereo unspecified) was run?
Answer: 89.7% (inactive)

Question: How did the growth turn out when `C=C(C[C@](O)(C(=O)/C=C/c1ccc(Cl)cc1)C(=O)OC)c1ccccc1` was run?
Answer: 69.5% (inactive)

Question: `CCCCC1COc2cccc3c2N1C=C/C3=C\C(=O)N(C)c1ccccc1` (stereo unspecified) was tested. Which growth did it give?
Answer: 18.8% (inactive)

Question: How did the growth turn out when `C#CCn1cnc2c(Nc3cccc(NC(=O)CCl)c3)ncnc21` was run?
Answer: 23.5% (inactive)

Question: How did the growth turn out when `Cc1ccccc1/C=C/c1nn2c(-c3ccoc3C)nnc2s1` was run?
Answer: 91.7% (inactive)

Question: How did the growth turn out when `Cn1c(NCCc2ccc(O)c(O)c2)nc2c1c(=O)n(Cc1ccc(Br)cc1)c(=O)n2C` was run?
Answer: 43.3% (inactive)

Question: For `COc1ccc(Nc2nc3ccc(NC(=O)NC4CCCCC4)cc3[nH]c2=O)cc1`, which growth is on record?
Answer: 96% (inactive)

Question: How did the growth turn out when `CCC1=CC2CN(C1)Cc1c([nH]c3ccccc13)[C@@](C(=O)OC)(c1cc3c(cc1OC)N(C)[C@H]1[C@@](O)(C(=O)OC)[C@H](OC(C)=O)[C@]4(CC)C=CCN5CC[C@]31[C@@H]54)C2` (stereo partly specified) was run?
Answer: 44.4% (inactive)

Question: How did the growth turn out when `CC(=O)O[C@@H]1C[C@]2(C(C)C)O[C@@]1(C)[C@@H]1CCC(C)=C1[C@@H]2OC(=O)/C=C/c1ccccc1` was run?
Answer: 81.5% (inactive)

Question: For `COc1cc2ncnc(-n3ncc4cc(NC(=O)Nc5ccccc5)ccc43)c2cc1OC`, which growth is on record?
Answer: -67% (active)

Question: How did the growth turn out when `NC(=O)c1ccc[n+]([C@@H]2O[C@H](COP(=O)([O-])OP(=O)(O)OC[C@H]3O[C@@H](n4cnc5c(N)ncnc54)[C@H](O)[C@@H]3O)[C@@H](O)[C@H]2O)c1` was run?
Answer: 122% (inactive)

Question: `Nc1nc(N)c2c(n1)NC(c1ccc(Cl)cc1)C1CCc3ccccc3C1=N2` (stereo unspecified) was tested. Which growth did it give?
Answer: 18.6% (inactive)

Question: How did the growth turn out when `ONc1nc(NO)c2[nH]cnc2n1` was run?
Answer: 47.6% (inactive)
